Common to all, as to experiment: NCI-60 one-dose screen, 48 h (100 = growth as untreated, 0 = no growth, -100 = all killed)
Holding throughout (settings): 10 µM unless noted

Assay [1] relates to DU-145 prostate.
Assay [2] concerns K-562 leukemia.
The test system of assay [3] is MALME-3M melanoma.
Assay [4] has as its system MDA-MB-231 breast.
For assay [5], the system named is RXF 393 renal.
The subject of assay [6] is SF-268 CNS.
Assay [7] concerns SF-295 CNS.
Assay [8] has as its system SF-539 CNS.
The test system of assay [9] is UACC-257 melanoma.
In assay [10] the test system is M14 melanoma.

This is part of a sample that, as a whole, favours compounds with a hit. Of some 83,000 tested, about 20% had one in any assay.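 Compound tested at a single concentration for 48 hours in 96-well plates; a percent growth value below 10 was scored as active.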 A number with no mark means an inactive call. Active and inactive are the calls of the source.

With `Cc1ccc(Cl)cc1Nc1nc(C(F)(F)F)ccc1C(=O)N/N=C/c1cccnc1`, the growth was 41.5% in assay [1]; 7.72% (active) in assay [2]; 15% in assay [3]; 33.4% in assay [4]; 11.6% in assay [5]; 27.7% in assay [6]. Moreover, the growth in assay [7] was -20.6% (active); in assay [8] it was 27.1%; in assay [9], 28.2%; in [10] it was 47.9%.

On to `O=S(=O)(Nc1cc(Br)c(O)c2ccccc12)c1ccc(F)cc1`, for which the growth was 81.2% in assay [1]; 28.7% in assay [2]; 62.2% in assay [3]; 10.7% in [4]; 102% in assay [5]; 79.4% in assay [6]. The growth in assay [7] was 95%; in [8], 85.1%; in [9], 63.4%; in assay [10] it was 96.7%.

Regarding `Oc1ccc(CCn2c(O)c(/C=C3\CN=c4ccccc4=N3)sc2=S)cc1`, the growth in assay [1] was 28%; in assay [2], 22.9%; in assay [3] it was 62.3%; in [4], 26%; in [5], 45.1%; in [6] it was 75%. Moreover, the growth in [7] is 93.6%; in assay [8], 20.7%; in assay [9], 71.4%; in assay [10], 62.4%.

On to `Cc1cc(=O)[nH]c2c(C#N)cnn12`, for which the growth was 104% in assay [1]; 103% in assay [2]; 98.9% in assay [3]; 104% in [4]; 110% in assay [5]; 99.9% in assay [6]. Moreover, the growth is 101% in assay [7], 101% in assay [8], 96.7% in assay [9] and 105% in assay [10].

For the molecule `CCCCC(=O)c1ccco1`, the growth is 98.6% in assay [1]; 104% in assay [2]; 103% in [3]; 98.7% in [4]; 97.6% in assay [5]; 96% in assay [6]. Also, the growth was 101% in assay [7], 99.5% in [8], 105% in [9] and 90.6% in assay [10].

In the case of `O=C(NCCCCNC(=O)OCc1ccc2c(Cl)cc(Cl)c(O)c2n1)OCc1ccc2c(Cl)cc(Cl)c(O)c2n1`, the growth is 1.77% (active) in assay [1]; 11.6% in assay [2]; 43% in assay [3]; 25.1% in [4]; 27% in assay [5]; 31.3% in assay [6]. For the same molecule, the growth was 22.8% in [7], -13.7% (active) in assay [8], 23.8% in assay [9] and 12.4% in assay [10].

For the molecule `COc1cccc(/C=C/C(=O)c2cc3c(N)c(C(=O)Nc4ccccc4)sc3nc2C)c1`, the growth was 12% in assay [1]; 13.3% in assay [2]; 68.6% in assay [3]; 17.1% in assay [4]; -74.6% (active) in assay [5]; 18.2% in [6]. The growth in [7] was 44.8%; in assay [8] it was -16% (active); in [9], 71.8%; in assay [10], 29.9%.

On to `C=C(CNCCc1ccc(O)cc1)[C@@H]1CC[C@]2(CO)CC[C@]3(C)[C@H](CC[C@@H]4[C@@]5(C)CCC(NCCO)C(C)(C)[C@@H]5CC[C@]43C)[C@@H]12` (stereo not given in full), for which the growth is -31% (active) in [1]; -49% (active) in assay [2]; -90.6% (active) in [3]; -77.6% (active) in [4]; -90.3% (active) in assay [5]; -62.4% (active) in assay [6]. In addition, the growth in assay [7] is -80.8% (active); in assay [8] it was -97.3% (active); in assay [9], -77.9% (active); in [10] it was -89.3% (active).

On to `CN1CCN(C(=O)OCc2ccc3c(Cl)cc(Cl)c(O)c3n2)CC1`, for which the growth in assay [1] was 56.3%; in assay [2], 18.1%; in assay [3] it was 81%; in assay [4], 90.5%; in [5] it was 71.3%; in assay [6], 53.3%. Also, the growth in assay [7] is 45.3%; in assay [8] it was 66.2%; in assay [9], 89.3%; in assay [10], 55.4%.

Turning to `CCOc1ccc(NC(=O)CSc2oc(-c3ccccc3)nc2S(=O)(=O)c2ccc(F)cc2)cc1`, the growth was 89.8% in [1]; 65.9% in assay [2]; 78.3% in [3]; 64.2% in assay [4]; 77.6% in assay [5]; 60.2% in assay [6]. The growth was 50% in assay [7], 6.59% (active) in assay [8], 70.1% in [9] and 86.9% in assay [10].

Regarding `O=C1c2cccnc2C(=O)c2c1c(C(=O)NCCCN1CCCCC1)c1ccccn21`, the growth in [1] is -94.4% (active); in assay [2], -25.4% (active); in [3], -92.6% (active); in assay [4], -3.12% (active); in [5] it was -39.5% (active); in assay [6] it was -13% (active). In addition, the growth in assay [7] was -13.6% (active); in assay [8] it was -61.2% (active); in [9], -82.8% (active); in assay [10], -88.1% (active).

Turning to `Cc1ccc(Cc2cnc(NC(=O)c3cc(Br)cs3)s2)cc1`, the growth is 84.9% in [1]; 15% in [2]; 56.5% in assay [3]; 70.9% in [4]; 71.4% in assay [5]; 71.7% in [6]. The growth in assay [7] is 43.8%; in assay [8] it was 66.4%; in [9], 79.5%; in assay [10], 30.4%.

As to `O=C1/C(=C/c2cccs2)SC(=S)N1CCCN1CCOCC1`, the growth in [1] is 92%; in [2], 85.4%; in assay [3], 84.3%; in [4], 82.7%; in assay [5], 99.6%; in assay [6], 102%. Besides, the growth in assay [7] is 102%; in assay [8], 92.7%; in assay [9] it was 93.9%; in [10], 93.4%.

As to `C=CCn1cc(-c2nc3ccccc3s2)c2cc(-c3ccc4c5c(cccc35)C(=O)N(N)C4=O)ccc21`, the growth in [1] is 110%; in [2], 107%; in [3], 101%; in assay [4] it was 83.1%; in assay [5], 106%; in [6] it was 89.5%. Also, the growth is 99.1% in [7], 101% in assay [8], 104% in assay [9] and 94.5% in assay [10].

As for `COc1ccc(-c2csc(NC(=O)CSc3nc(-c4ccccc4)cc(=O)[nH]3)n2)cc1`, the growth is 76.1% in assay [1]; 42.9% in assay [2]; 60.2% in assay [3]; 83.5% in [4]; 86.5% in assay [5]; 77.9% in assay [6]. The growth in [7] was 53.3%; in assay [8], 78.3%; in assay [9], 77.1%; in assay [10], 59.1%.

As for `Cc1ccccc1NC(=O)c1sc2nc(C)c(C(=O)/C=C/c3ccccc3)cc2c1N`, the growth in assay [1] is 10.5%; in [2], 13%; in assay [3], 59.7%; in assay [4] it was 3.85% (active); in assay [5], -26.7% (active); in assay [6] it was 11.8%. The growth in assay [7] is 14%; in assay [8] it was -34.4% (active); in [9], 68.5%; in [10], 4.85% (active).

On to `COC1C[C@H](O[C@@H]2C[C@H](O[C@@H]3C[C@H](O[C@@H]4C(=O)c5c(cc6cc(O[C@H]7C[C@@H](O[C@H]8C[C@@H](O)[C@H](O)C(C)O8)[C@H](O)C(C)O7)c(C)c(O)c6c5O)C[C@H]4C(OC)C(=O)[C@@H](O)[C@@H](C)O)OC(C)[C@H]3O)OC(C)[C@@H]2O)OC(C)[C@@H]1O` (stereo not given in full), for which the growth is 14% in [1]; 4.88% (active) in [2]; -59.4% (active) in assay [3]; -7.44% (active) in [4]; -50.9% (active) in [5]; 18.3% in assay [6]. The growth is 7.37% (active) in assay [7], -8.29% (active) in assay [8], -37.3% (active) in assay [9] and -22.7% (active) in assay [10].

Turning to `O=[N+]([O-])C1C(c2ccccc2)C12c1ccccc1-c1ccccc12` (stereo not given), the growth in [1] was -36.8% (active); in [2] it was -12.5% (active); in assay [3], 59.4%; in assay [4] it was 6.89% (active); in [5], -21.8% (active); in [6], 29.3%. The growth in assay [7] is -23.1% (active); in assay [8] it was -12.2% (active); in assay [9] it was 40.9%; in assay [10], -10.2% (active).

In the case of `CCCCN[C@H]1CC[C@@]2(C)[C@@H](CC[C@@]3(C)[C@H]2[C@H](O)C[C@H]2/C(=C(\CCC=C(C)C)C(=O)OC)[C@@H](OC(C)=O)C[C@@]23C)[C@@H]1C`, the growth in [1] was 112%; in assay [2] it was 30.5%; in assay [3], 96.9%; in assay [4], 114%; in assay [5] it was 103%; in assay [6] it was 100%. The growth in assay [7] was 99%; in [8] it was 99.3%; in [9] it was 98.1%; in [10], 96.2%.

Take `COc1cccc([C@H]2c3[nH]c4ccccc4c3C[C@H]3C(=O)N(CCCCCCC(=O)NO)CC(=O)N23)c1`: the growth was 76.9% in [1]; 27% in assay [2]; 24.3% in assay [3]; 68.7% in assay [4]; 75% in assay [5]; 88.4% in [6]. Also, the growth in assay [7] is 87.5%; in assay [8] it was 60.6%; in assay [9] it was 51.6%; in [10], 59.6%.

With `O=C(Nc1ccc(NC(=O)c2cc(=O)[nH]c3ccccc23)cc1)Nc1cccc(C(F)(F)F)c1`, the growth in [1] was 76.2%; in assay [2], 53%; in assay [3] it was 31.7%; in assay [4], 26.7%; in [5], 108%; in assay [6], 50.7%. The growth in assay [7] was 74.5%; in [8], 50.1%; in assay [9], 80.5%; in [10] it was 69.9%.

`CC12CCC3c4ccccc4CCC3(CO1)C2` (stereo not given): the growth was 121% in assay [1]; 99.9% in assay [2]; 95.1% in assay [3]; 124% in assay [4]; 93.4% in assay [5]; 107% in assay [6]. For the same molecule, the growth in [7] was 77.2%; in [8] it was 104%; in [9], 110%; in assay [10], 128%.

`O=C(Nc1cccc([N+](=O)[O-])c1)c1cc2ccccc2cc1O`: the growth is 10.6% in assay [1]; -9.38% (active) in assay [2]; -23.3% (active) in assay [3]; -43% (active) in assay [4]; 5.31% (active) in [5]; 18.3% in [6]. For the same molecule, the growth in assay [7] was -9.62% (active); in [8] it was 4.44% (active); in assay [9] it was -10.1% (active); in assay [10], 19%.

Take `COc1cc(-c2csc(NC(=O)c3cc(-n4cnc(C)c4)cc(C(F)(F)F)c3)n2)cc(OC)c1OC`: the growth is 56.4% in assay [1]; 26.8% in assay [2]; 67.7% in [3]; 61.3% in assay [4]; 66.7% in [5]; 68.6% in assay [6]. Besides, the growth in assay [7] is 57.9%; in [8], 90.9%; in assay [9], 81.9%; in assay [10] it was 66.7%.

On to `O=C1CC(N2C(=O)/C(=C/C(Cl)=C\c3ccc([N+](=O)[O-])cc3)SC2=S)C(=O)N1c1ccc(Cl)cc1` (stereo not given), for which the growth was 22.4% in [1]; 6.26% (active) in assay [2]; 22.9% in [3]; -3.07% (active) in [4]; -64.1% (active) in assay [5]; 21.8% in [6]. Also, the growth in assay [7] is 40.7%; in assay [8], 15.9%; in [9], 57.8%; in assay [10], 23.9%.

Regarding `O=C(Cc1ccccc1)Nc1nc(O)c(/C=C2\C(=O)C=Cc3ccccc32)s1`, the growth is 104% in assay [1]; 100% in assay [2]; 106% in [3]; 98.1% in [4]; 111% in assay [5]; 99.2% in assay [6]. The growth is 103% in assay [7], 102% in assay [8], 106% in assay [9] and 89.7% in assay [10].
